Screens deposited in PubChem BioAssay by National Center for Advancing Translational Sciences (NCATS).
BAZ2B inh = BAZ2B (human) inhibition | Q9UIF8 | AlphaScreen BAZ2B-H3K14Ac peptide displacement | Potency, µM (doses to about 114 µM), inactives show at the top dose activity change, negative = inhibition, most hits filed as inhibitors | 360,000 compounds, 4.4% hits | AID 504333; note: potency is the fitted concentration of half-maximal effect; % is set by controls: 0 for no effect and ±100 for the full control effect; nearly all actives have a fitted effect of over 60% in size
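BAZ2B (50 nM) with biotin-H3(5-23)K14Ac peptide (50 nM) in PBS pH 7.4, 0.01% Tween-20, preformed 30 min, then compound 30 min at room temperature; top concentration 110uM. AlphaScreen streptavidin donor/nickel chelate acceptor beads (10 ug/mL final), 20 min dark, signal read.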
JMJD2A Tudor inh = JMJD2A Tudor domain (human) inhibition. O75164. AlphaScreen JMJD2A-Tudor / H3K4me3 peptide binding. Potency, µM (highest dose often 114 µM), inactives show at the top dose activity change, negative = inhibition, usual class: inhibitors. 390,000 compounds, 4.4% hits. AID 504339; note: potency is the fitted concentration of half-maximal effect; % is set by controls: 0 for no effect and ±100 for the full control effect; nearly all actives have a fitted effect of over 50% in size
HP1b chromo inh = HP1-beta chromodomain-methylated histone interaction inhibition; AID 540317; 390,000 compounds, 0.56% hits; AlphaScreen HP1-beta / biotin-H3K9me3 peptide binding; Potency, µM (top dose mostly 114 µM), for the others: at the highest dose activity change, negative = inhibition, most hits filed as inhibitors; note: potency is the fitted concentration of half-maximal effect; nearly all actives have a fitted effect of over 70% in size
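Compound inhibition of the preformed complex between 50 nM HP1-beta and 50 nM biotinylated H3K9me3 peptide was read by AlphaScreen. Buffer was PBS pH 7.4 with 0.01% Tween-20. Incubations ran 30 min at room temperature, with 10 ug/mL donor/acceptor beads.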
PLK1 PBD inh = blocks phosphopeptide binding to human PLK1 polo-box domain. P53350. Plk1 PBD binding of FITC phosphopeptide, fluorescence polarization. Potency, µM, for inactives: max response, negative = inhibition, hits mostly inhibitors. 360,000 compounds, 2.8% hits; note: potency is the fitted concentration of half-maximal effect; series mostly up to about 57 µM; % is set by controls: 0 for no effect and ±100 for the full control effect; nearly all actives have a fitted effect of over 65% in size
PI5P4K alpha inh = PI5P4K alpha (human) kinase inhibition; 330,000 compounds, 1.2% hits; PI5P4Kalpha enzyme, ADP-Glo luminescence, 60 min; active compounds read low; P48426; max response, %; active = max response of -50% or lower; inconclusive = between -30% and -50%; inactive = -30% or higher; note: value at the top dose of about 77 µM; % is set by controls: 0 for no effect and ±100 for the full control effect
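PI5P4Kalpha ADP-Glo assay; 5 microM ATP final; 60 min RT reaction; HEPES pH 7.4/EGTA/CHAPS, 5% DMSO; controls lacking substrate or enzyme; luminescent end-point.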
G9a block = G9a (human) methyltransferase inhibition; 350,000 compounds, 8.8% hits; Q96KQ7; Potency, µM (doses to about 102 µM), for inactives: top-dose activity, negative = inhibition, hits mostly inhibitors; AID 504332; G9a H3K9 monomethylation, AlphaScreen, 2 h; note: potency is the fitted concentration of half-maximal effect; % is set by controls: 0 for no effect and ±100 for the full control effect; nearly all actives have a fitted effect of over 75% in size
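Methyltransferase reactions run at room temperature for 2 h (20 nM enzyme, 500 nM biotin-H3K9 peptide, 20 uM SAM) after a 15 min compound preincubation; product detected by AlphaScreen beads and anti-H3K9me1 antibody.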
The depositor's hits bear a star; ? = inconclusive; nt = no result shown; ! = not confirmed by another sample; [ ] = another dose, or the depositor's remark. An excerpt weighted towards active compounds, which were near 12% of everything screened. Unless noted, calls come from the whole dose curve; as a rule, active = well fitted curve in the direction sought with a large enough effect; inconclusive = small, poorly fitted or top-dose-only effect, or another doubt; inactive = no such curve, though single readings can be large; an effect the other way counts as inactive or inconclusive.

SMILES	BAZ2B inh	JMJD2A Tudor inh	HP1b chromo inh	PLK1 PBD inh	PI5P4K alpha inh	G9a block
CCOc1cc(C=O)ccc1O	nt	-20%	23%	1%	1	nt
CC[C@H](C)/C=C(C)/C=C/C1=CC2=C(Cl)C(=O)[C@](C)(OC(C)=O)C(=O)C2=CO1	nt	79µM*	?	1.1µM*	-104*	nt
CCOC(=O)[C@]12Cc3cc(C)ccc3[C@H]1N(Cc1ccccc1)C(=O)c1ccccc12	nt	-32%	7%	-8%	11	nt
COc1ccc(C=C2C(=O)N(C)C(=O)N(C)C2=O)cc1COc1ccc(NC(C)=O)cc1	?	-17%	-3%	-27%	2	45µM*
COc1ccc(OCC#CCN2CCNCC2)cc1	32µM*	6.3µM*	?	-10%	8	8.9µM*
CN(CCc1ccc(Cl)c(Cl)c1)[C@@H]1CCCC[C@@H]1N1CCCC1	nt	nt	nt	nt	nt	-31%[59 µM]
CN(C[C@H](Cc1ccccc1)N(C[C@H](Cc1ccccc1)N(CC1(c2ccccc2)CC1)N=O)N=O)N=O	?	-27%	16%	-14%	-3	-6%[59 µM]
Cc1cc(OCC(=O)NCc2cccnc2)c2c3c(c(=O)oc2c1)CCCC3	-23%	-16%	22%	-1%	9	4%
Nc1ncnc2c1ncn2[C@@H]1O[C@@H]2CO[P@](=O)(S)O[C@H]2[C@H]1O	nt	nt	nt	nt	nt	9%[59 µM]
ClC(Cl)=C(c1ccc(Cl)cc1)c1ccc(Cl)cc1	217%	239%	229%	2%	-2	128%[59 µM]
c1ccc2c(CN3CCN(C4CCCCC4)CC3)c[nH]c2c1	50µM*	?	?	-3%	-5	50µM*
CC(C)(C)C1CCc2onc(C(=O)O)c2C1 (centres undefined)	-19%	-5%	42%	2%	-10	0%
Cc1ccc(NC(=O)C2CCN(C(=O)c3cnn(-c4ccccc4)c3-n3cccc3)CC2)cc1Cl	-16%	?	-5%	nt	nt	-1%[59 µM]
NCCc1c[nH]c2ccc(OCc3ccccc3)cc12	?	-30%	1%	-18%	3	50µM*
Cc1cc(C)cc(N2C(=O)NC(=O)/C(=C\c3cccn3-c3ccc(Cl)cc3)C2=O)c1	-4%	-9%	16%	1.2µM*	?	-24%[59 µM]
NC[C@@H]1O[C@H](O[C@H]2[C@H](O)[C@@H](O[C@H]3[C@H](O)[C@H](N)C[C@H](N)[C@H]3O[C@@H]3O[C@H](CO)[C@@H](O)[C@H](O)[C@@H]3N)O[C@H]2CO)[C@@H](N)[C@H](O)[C@@H]1O	nt	nt	nt	nt	nt	29%[21.5 µM]
CC(C)=CCCC1(C)C=Cc2c(O)c3c(c(CC=C(C)C)c2O1)OC12C(=CC4CC1C(C)(C)OC2(C/C=C(/C)C(=O)O)C4=O)C3=O (centres undefined)	nt	nt	nt	nt	nt	-39%[2.33 µM]
O=C(N1CCCCCC1)N1CC1	nt	3%	11%	-9%	7	nt
Cc1cc(-n2c(/C=C/c3cccs3)nc3ccccc3c2=O)ccc1Br	?	?	8%	nt	nt	-31%[59 µM]
O=C(Cc1ccc(Br)cc1)N1CCN(Cc2ccccc2)CC1	4%	-5%	19%	-10%	2	2%[12.7 µM]
CCOC(=O)c1ccc(N=C(c2ccccc2)c2c(O)n(C)c(=O)n(C)c2=O)cc1	-12%	11%	47%	4%	0	50µM*
CC(C)CC1C(C#N)=C(N)Oc2c1c(=O)oc1ccccc21 (centres undefined)	-1%	45µM*	3%	12µM*	-19	-70%
CCOC(=O)c1c(NC(=O)C(c2ccccc2)c2ccccc2)sc2c1C1CCN2CC1	?	?	1%	-1%	2	50µM*
C/C=C1/C[C@@H](C)[C@@](C)(O)C(=O)OCC2=CCN3CC[C@@H](OC1=O)[C@@H]23	nt	-19%	22%	nt	nt	nt
CCCCCc1cc(O)c2c(c1)OC(C)(C)C1CC=C(C)CC21 (centres undefined)	nt	nt	nt	nt	nt	-40%[12.7 µM]
SMILES	BAZ2B inh	JMJD2A Tudor inh	HP1b chromo inh	PLK1 PBD inh	PI5P4K alpha inh	G9a block
O=C(c1ccccc1)c1cn(CC(=O)N2CCOCC2)c2ccccc12	-3%	-20%[11.4 µM]	-4%	24µM*	?	0%[12.7 µM]
O=C(O)c1ccccc1SCC(=O)N1c2ccccc2Sc2ccccc21	12%	-22%	-5%	-15%	-3	41%[59 µM]
O=C(CSc1nc(-c2ccc(Cl)cc2)[nH]c(=O)n1)Nc1cccc(Cl)c1	-12%	-17%	25%	24µM*	?	-19%
CCOC(=O)[C@]12Cc3ccccc3[C@H]1N(C(C)C)C(=O)c1cc(OC)ccc12	nt	nt	nt	7.5µM*	-1	nt
O[C@H]1[C@H]2[C@H](O)CCCN2C[C@H]1O	nt	nt	nt	nt	nt	1%[12.7 µM]
CCOC(=O)Cn1cc(C(=O)c2ccccc2F)c2ccccc21	-4%	?	1%	21µM*	-9	7%[12.7 µM]
COc1ccc(CCNCc2ccc(F)cc2)cc1OC	13%	-8%	29%	-8%	0	77%[59 µM]
Cc1cccc(N2C(=O)NC(=O)/C(=C\c3ccc(N4CCOCC4)cc3)C2=O)c1	-13%	-5%	?	9.5µM*	?	?
CCCCCCC(=O)N/N=C/c1c(O)n(CCc2ccccc2)c(=O)[nH]c1=O	4%	-19%	35%	4%	?	-3%
O=c1[nH]c(=O)n(Cc2ccco2)c(O)c1C=NC1CC1	4%	-14%	22%	-8%	1	5%[59 µM]
CC[C@@]1(c2ccc(N)cc2)CCC(=O)NC1=O	nt	nt	nt	nt	nt	-26%[12.7 µM]
O=CC1=C(N2CCOCC2)/C(=C\c2ccccc2)CC1	-10%	-11%	35%	-19%	13	40µM*
CP(=O)(Nc1ccc(Cl)cc1)c1nc2c(s1)CCCC2 (centres undefined)	-19%	-14%	33%	-26%	-7	40µM*
COC(=O)N1CCN(C(=O)Cc2ccc(Cl)c(Cl)c2)C(CN2CCCC2)C1 (centres undefined)	-8%	nt	nt	nt	nt	35µM*!
O=C1CC(=O)N(c2ccccc2F)C(=O)N1	-3%	-8%	26%	?	-1	?
COc1ccc(OCC(=O)N2CCN(C(C)C)CC2)cc1	56µM*	1.4µM*	?	-5%	6	10µM*
C=C1C(=O)O[C@@H]2C[C@@H](C)[C@@H]3C=CC(=O)[C@@]3(C)[C@@H](O)[C@H]12	1%	-14%	40%	-21%	6	11µM*!
COc1cc2c3cc1Oc1cc(ccc1O)C[C@@H]1c4c(cc(OC)c(O)c4Oc4cccc(c4)C[C@H]3N(C)CC2)CC[N+]1(C)C	nt	nt	nt	nt	nt	-1%[21.5 µM]
Cc1cccc(-n2c(/C=C/c3c[nH]c4ccccc34)nc3ccccc3c2=O)c1	0%	-6%	33%	nt	nt	-2%[59 µM]
Clc1ccccc1CN1CCN(c2cccc3[nH]ccc23)CC1	40µM*	?	?	0%	-5	28µM*
C[C@@H]1CC[C@H]2[C@@H](C)C(=O)O[C@@H]3OC4(C)CC[C@@H]1[C@]32OO4	nt	nt	nt	nt	nt	3%[59 µM]
COc1cc(CNCCc2ccc3c(c2)OCO3)cc(OC)c1OC	56µM*	0.79µM*	?	-1%	-8	5µM*
CCC(=O)OC1(c2ccccc2)CCN(C)CC1C (centres undefined)	3%	?	1%	24µM*	1	5%
